Assay results published in PubChem BioAssay.
Values joined by “and” are separate entries in the source; they are usually repeats but may differ in a detail not shown here. Equal entries are not always repeated. For part of these data: Entries with a potency or affinity are not part of this list. Active and inactive are the calls of the source.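 Rule for the calls, unless noted: active = thallium flux through the channel raised or lowered by more than 3 SD from vehicle-only wells, actives on both sides; inactive = the rest.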

Assays:
[1] = blockers of polyQ-driven CASP3 activation – cell-based (AID 1583); conditions: polyglutamine-induced caspase-3 activation, cell assay; stronger effect = higher value;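 tested at 10 µM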
[2] = yeast 75Q aggregation reduction – 75Q-TubU reporter (AID 1593); conditions: Yeast 75Q polyglutamine aggregation reporter
[3] = restoration of touch response, mutant HTT neurons – whole organism, C. elegans mechanosensory neurons, N-terminal huntingtin (AID 1599); conditions: C. elegans polyQ-huntingtin mechanosensory neurons, stronger effect = higher value
[4] = blockers of cytochrome c efflux from mitochondria – biochemical, purified mitochondria (AID 1603); conditions: stronger effect = lower value;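 note: mouse liver mitochondria challenged with calcium chloride; signal normalized to the plate average as 100%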
[5] = polyglutamine aggregate formation blockers (AID 1604); conditions: polyglutamine-induced protein aggregation inhibition assay; stronger effect = higher value; tested at 2.5 µM
[6] = glutamate transport activators, MN-1 cells, MN-1 cell line (AID 1612); conditions: MN-1 motor neuron cells, stronger effect = higher value;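 note: tested at 1 µM final; 0% = mean of DMSO vehicle wells on each plate; positive means more glutamate uptake than control and negative means less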
[7] = 75Q-TubH aggregate inhibition, S. cerevisiae, yeast (AID 1616); conditions: S. cerevisiae 75Q-TubH polyglutamine aggregation suppression; stronger effect = higher value
[8] = compounds altering viability of human ES cells (AID 493140; call rule not given here;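 note: cells exposed to compounds for four days before counting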); conditions: human embryonic stem cell survival screen; stronger effect = higher value
[9] = signal quenchers or enhancers, Cy5 substrate/SSB – biochemical, NIH Clinical Collection, E. coli SSB, artefact control for HCV NS3 helicase inhibitor project (AID 743268; call rule not given here); conditions: Cy5-oligo bound E. coli SSB, fluorescence interference
[10] = modulation of C. elegans fzo-1 (AID 1259413; call rule not given here;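 note: fzo-1 mutant C. elegans worms in liquid wells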); conditions: C. elegans fzo-1 modulator screen, mean read-out; stronger effect = higher value
[11] = galactose survival enhancers in mitochondrial complex I cybrids – cell-based, galactose medium, ATP luminescence, primary screen (AID 1645843;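 active = z-score of at least 1.8 in each of two replicates, scored against plate mean and spread of sample wells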;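 note: positive z means more ATP and so rescue of galactose-driven cybrid death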); conditions: complex I mutant cybrid cells, 72 h, stronger effect = higher value
[12] = test system: F380Y/beta1; test: BK channel mutant inhibitors and activators – cell-based, U2OS BacMam, thallium flux, beta subunits, selectivity assay, profiling panel (AID 1259406); conditions: U2OS BacMam BK variants, at 30 µM;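 note: initial slope of Thallos dye fluorescence rise after thallium is added; log ratio against the mean of 0.3% DMSO vehicle wells on the same plate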
[13] = test system: F380Y/beta4; test: as above; conditions: U2OS BacMam BK variants, at 30 µM
[14] = test system: R275C; test: as above; conditions: U2OS BacMam BK variants, at 30 µM
[15] = test system: R275C/beta1; test: as above; conditions: U2OS BacMam BK variants, at 30 µM
[16] = test system: R275C/beta2Delta; test: as above; conditions: U2OS BacMam BK variants, at 30 µM
[17] = test system: R275C/beta4; test: as above; conditions: U2OS BacMam BK variants, at 30 µM
[18] = test system: R275C/Slo1WT/beta2; test: as above; conditions: U2OS BacMam BK variants, at 30 µM
[19] = P. berghei load reduction in hepatocytes – cell-based, HepG2, luciferase luminescence, HepG2 viability, primary screen (AID 624349; in the data active = parasite load remaining mostly below about 12%, no sharp cut-off; inactive = mostly above about 10%;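 note: 100% = mean of DMSO negative control wells on the same plate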); conditions: P. berghei liver stage in HepG2, luciferase luminescence, concentration not given here; parasite load remaining: stronger effect = lower value; viability: measured here: HepG2 viability without parasites

SMILES	inhibition [1] [%]	score [2]	rescue above control [3]	cytochrome c release ratio [4]	inhibition of aggregation [5] [%]	glutamate uptake change [6] [%]	aggregation suppression score [7]	survival [8]	fluorescence ratio [9]	mean signal [10]	z-score [11]	log fold change Tl+ flux [12]	log fold change Tl+ flux [13]	log fold change Tl+ flux [14]	log fold change Tl+ flux [15]	log fold change Tl+ flux [16]	log fold change Tl+ flux [17]	log fold change Tl+ flux [18]	parasite load remaining [19]	viability [19]
CC(C)NCC(O)c1cc(O)cc(O)c1 (configuration not stated)	11.6	1.21	-1.18	0.62	83.9	-18.3	1.15	10.4 (inactive)	1.05 (inactive)	261 (inactive)	0.07 (inactive) and 1.61 (inactive)	0.0393 (inactive)	-0.0531 (inactive)	0.0473 (inactive)	-0.038 (inactive)	0.0259 (inactive)	0.0475 (inactive)	0.0212 (inactive)		
O=C1[C@H](CC[C@H](O)c2ccc(F)cc2)[C@@H](c2ccc(O)cc2)N1c1ccc(F)cc1									0.97 (inactive)	228 (inactive)		0.33 (active)	0.106 (active)	-0.0195 (inactive)	0.416 (active)	0.12 (active)	0.207 (active)	0.0256 (inactive)	62.8% (inactive)	65.3%
OCCN1C[C@H](O)[C@@H](O)[C@H](O)[C@H]1CO									1.05 (inactive)	232 (inactive)		-0.0621 (inactive)	-0.0159 (inactive)	-0.0048 (inactive)	-0.0736 (inactive)	-0.00824 (inactive)	-0.031 (inactive)	-0.0316 (inactive)	103% (inactive)	80%
C[C@]12CCC(=O)C=C1CC[C@@H]1[C@@H]2[C@@H](O)C[C@@]2(C)[C@H]1CC[C@]2(O)C(=O)CO								5.5 (inactive)	0.95 (inactive)	278 (inactive)	0.565 (inactive) and 0.385 (inactive) and -0.22 (inactive)	0.0243 (inactive)	0.00205 (inactive)	-0.0265 (inactive)	-0.0128 (inactive)	0.0134 (inactive)	-0.0399 (inactive)	0.0266 (inactive)		
Cc1cccc(Nc2ccccc2C(=O)O)c1C	14.9	0.19	14.6	1	32.9	-12.3	0.495	12.2 (inactive)	1 (inactive)	235 (inactive)	0.385 (inactive) and 1.06 (inactive)	0.147 (active)	0.146 (active)	0.009 (inactive)	0.182 (active)	0.117 (active)	0.0837 (inactive)	0.00462 (inactive)		
Cc1onc(-c2ccccc2)c1-c1ccc(S(N)(=O)=O)cc1									1 (inactive)	275 (inactive)	-0.505 (inactive)	0.0307 (inactive)	0.0618 (inactive)	0.0179 (inactive)	0.0767 (inactive)	0.0842 (inactive)	0.0327 (inactive)	-0.0445 (inactive)	163% (inactive) and 88.9% (inactive)	90.7% and 71.3%
CCCN(CCC)S(=O)(=O)c1ccc(C(=O)O)cc1	2.2	0.68	9.13	1.07	52.4	-14.7	0.579	6.25 (inactive)	1.02 (inactive)	252 (inactive)	0.145 (inactive)	-0.02 (inactive)	-0.0299 (inactive)	-0.00526 (inactive)	-0.0021 (inactive)	-0.000317 (inactive)	-0.0261 (inactive)	0.0366 (inactive)		
CC(C)(C)NC[C@H](O)COc1nsnc1N1CCOCC1								4.17 (inactive)	0.99 (inactive)	275 (inactive)	0.57 (inactive) and -0.2 (inactive) and 0.33 (inactive)	-0.0365 (inactive)	0.0021 (inactive)	-0.000858 (inactive)	-0.0605 (inactive)	-0.0488 (inactive)	-0.0714 (inactive)	-0.0819 (inactive)	64.7% (inactive) and 81.2% (inactive) and 46% (inactive)	97.8% and 98% and 104%
C[C@]12C=CC(=O)C=C1CC[C@@H]1[C@@H]2C(=O)C[C@@]2(C)[C@H]1CC[C@]2(O)C(=O)CO								15.9 (inactive)	0.107 (active)		0.315 (inactive) and 0.45 (inactive)	0.00863 (inactive)	0.000343 (inactive)	-0.0236 (inactive)	-0.0318 (inactive)	0.028 (inactive)	-0.00291 (inactive)	-0.00226 (inactive)		
CC1=C(C(=O)O)N2C(=O)[C@@H](NC(=O)[C@H](N)c3ccccc3)[C@H]2SC1								10.4 (inactive)	1.01 (inactive)	265 (inactive)		-0.0395 (inactive)	-0.0677 (inactive)	-0.0778 (inactive)	-0.0268 (inactive)	-0.026 (inactive)	-0.0153 (inactive)	-0.0484 (inactive)	125% (inactive) and 69.1% (inactive) and 137% (inactive)	119% and 79.9% and 115%
O[C@@H](c1cc(C(F)(F)F)nc2c(C(F)(F)F)cccc12)[C@H]1CCCCN1									1.04 (inactive)	213 (inactive)	-1.5 (inactive)	0.529 (active)	0.648 (active)	0.256 (active)	0.641 (active)	0.366 (active)	0.803 (active)	0.107 (inactive)	-2.37% (inactive)	0.505%
C[C@]12CCC(=O)C=C1CC[C@@H]1[C@@H]2[C@@H](O)C[C@@]2(C)[C@H]1CC[C@]2(O)C(=O)COC(=O)CCC(=O)O									0.99 (inactive)	257 (inactive)	-0.315 (inactive)	-0.0186 (inactive)	0.0128 (inactive)	0.0834 (inactive)	0.0319 (inactive)	0.0103 (inactive)	-0.0484 (inactive)	-0.0271 (inactive)	82.9% (inactive)	105%
CCCSc1ccc2nc(NC(=O)OC)[nH]c2c1	25.8	0.16	-16.6	0.88	11.8	21.4	0.174	0.917 (inactive)	1.01 (inactive)	254 (inactive)	0.56 (inactive) and -0.955 (inactive)	-0.0515 (inactive)	-0.0654 (inactive)	0.0372 (inactive)	0.0301 (inactive)	0.0234 (inactive)	-0.0656 (inactive)	-0.017 (inactive)		
Cc1cccc(CN2CCN(C(c3ccccc3)c3ccc(Cl)cc3)CC2)c1 (configuration not stated)	7.71	1.9	1.73	0.33	63.4	17.6	1.86	3.33 (inactive)	0.1 (active)	222 (inactive)	-1.5 (inactive)	-0.208 (active)	-0.141 (active)	0.00971 (inactive)	-0.0498 (inactive)	0.0052 (inactive)	-0.091 (inactive)	-0.00698 (inactive)		
COc1ccc2cc(CCC(C)=O)ccc2c1	10.1	0.11		0.7	91.3	13.8	0.329	4.83 (inactive)	0.1 (active)	213 (inactive)	0.395 (inactive) and 0.51 (inactive)	-0.0534 (inactive)	-0.162 (active)	-0.0871 (active)	-0.284 (active)	-0.233 (active)	-0.216 (active)	-0.0751 (inactive)		
Cc1ccc(O)c([C@H](CCN(C(C)C)C(C)C)c2ccccc2)c1									1 (inactive)	219 (inactive)		0.0975 (active)	0.136 (active)	-0.0487 (inactive)	0.03 (inactive)	0.0798 (inactive)	0.0668 (inactive)	0.0213 (inactive)	63.7% (inactive)	67.2%
C[C@H](CCC(=O)O)[C@H]1CC[C@H]2[C@@H]3C(=O)C[C@@H]4CC(=O)CC[C@]4(C)[C@H]3CC(=O)[C@]12C									0.97 (inactive)	247 (inactive)		-0.0273 (inactive)	-0.0104 (inactive)	-0.000869 (inactive)	-0.0193 (inactive)	-0.00319 (inactive)	0.0134 (inactive)	-0.0176 (inactive)	41.4% (inactive) and 59.6% (inactive)	47.4% and 73.1%
CN[C@@H]1[C@H](O)[C@H](NC)[C@H]2O[C@@]3(O)C(=O)C[C@@H](C)O[C@H]3O[C@@H]2[C@H]1O	16.9	1.49	0.75	0.85	14.3	-0.34	1.46	3.25 (inactive)	1.06 (inactive)		0.84 (inactive) and 1 (inactive)	0.00447 (inactive)	0.0229 (inactive)	0.108 (active)	0.0857 (inactive)	-0.00159 (inactive)	0.0437 (inactive)	-0.0137 (inactive)		
CC(=O)OCC[N+](C)(C)C	26.2	1.05	5.33	1.31	74.9	-18.6	1.22		1.03 (inactive)	251 (inactive)	1.64 (inactive) and 0.235 (inactive)	0.000642 (inactive)	-0.0182 (inactive)	-0.00869 (inactive)	-0.00581 (inactive)	-0.00325 (inactive)	0.0607 (inactive)	0.0039 (inactive)		
